Experimental findings from paper PMC7862700, “An all-to-all approach to the identification of sequence-specific readers for epigenetic DNA modifications on cytosine” are described below.

What all share (assay): DAPPL (digital affinity profiling via proximity ligation, sequencing); 10 mM Tris-HCl pH 7.5, 50 mM NaCl, 1 mM DTT, 4% glycerol, room temperature, 30 min; GST-TFs on glutathione beads, 16-mer random dsDNA library, 0.1% formaldehyde crosslink after washing; high values mean tight binding
One experiment addresses T1, ELK3 (Homo sapiens, UniProt P41970 1-407).
T1 sequence: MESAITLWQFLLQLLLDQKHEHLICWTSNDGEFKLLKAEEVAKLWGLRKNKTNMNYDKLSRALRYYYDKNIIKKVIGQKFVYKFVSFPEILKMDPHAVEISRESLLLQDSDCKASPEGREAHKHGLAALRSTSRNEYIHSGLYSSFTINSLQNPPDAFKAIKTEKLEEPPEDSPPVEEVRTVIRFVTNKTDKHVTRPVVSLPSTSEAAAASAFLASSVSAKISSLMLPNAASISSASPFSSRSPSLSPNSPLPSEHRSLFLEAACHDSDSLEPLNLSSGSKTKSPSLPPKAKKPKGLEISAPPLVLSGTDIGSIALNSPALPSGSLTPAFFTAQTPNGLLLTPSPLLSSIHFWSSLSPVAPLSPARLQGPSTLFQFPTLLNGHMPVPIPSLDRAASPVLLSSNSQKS
The note with it: protein: recombinant; tags: N-terminal GST; dsDNA, one strand shown. A digest of the protocol:
(§1)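 Human transcription factors were made in yeast as GST fusions, captured on glutathione beads and barcoded with DNA. With a tag-only sample included, the pool was incubated with 200 nmole of a random double-stranded 16-mer DNA library in Tris/NaCl/DTT/glycerol buffer at room temperature for 30 min, then crosslinked with 0.1% formaldehyde after washing, ligated by proximity, amplified and sequenced. For binding signal, each hexamer's read frequency for a factor is divided by its frequency for the tag-only sample.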

A further experiment has as its target HSF1 (Homo sapiens, UniProt Q00613 1-529). The note with it: protein: recombinant; tags: N-terminal GST; chain copies: 3; dsDNA, one strand shown. The procedure, abridged:
as §1

The next experiment deals with ELF4 (Homo sapiens, UniProt Q99607 1-663). The note with it: protein: recombinant; tags: N-terminal GST; dsDNA, one strand shown. The procedure, abridged:
as §1

In a further experiment the target is T2, ELK4 (Homo sapiens, UniProt P28324-2 1-405).
T2 sequence: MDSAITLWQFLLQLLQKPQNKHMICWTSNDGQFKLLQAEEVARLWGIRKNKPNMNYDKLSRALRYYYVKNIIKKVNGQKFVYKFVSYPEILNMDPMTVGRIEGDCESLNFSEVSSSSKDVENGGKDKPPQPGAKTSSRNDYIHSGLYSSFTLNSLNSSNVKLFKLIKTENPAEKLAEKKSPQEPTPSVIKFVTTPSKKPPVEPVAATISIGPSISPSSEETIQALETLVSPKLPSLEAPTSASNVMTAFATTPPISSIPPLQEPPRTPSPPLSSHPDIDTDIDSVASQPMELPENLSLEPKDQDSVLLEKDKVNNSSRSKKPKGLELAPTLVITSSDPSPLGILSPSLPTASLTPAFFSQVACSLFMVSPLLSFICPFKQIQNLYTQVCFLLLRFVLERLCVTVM
Conditions: protein: recombinant; tags: N-terminal GST; dsDNA, one strand shown. The procedure, abridged: as §1

For a further experiment, the target named is T3, ETV2 (Homo sapiens, UniProt O00321 1-342).
T3 sequence: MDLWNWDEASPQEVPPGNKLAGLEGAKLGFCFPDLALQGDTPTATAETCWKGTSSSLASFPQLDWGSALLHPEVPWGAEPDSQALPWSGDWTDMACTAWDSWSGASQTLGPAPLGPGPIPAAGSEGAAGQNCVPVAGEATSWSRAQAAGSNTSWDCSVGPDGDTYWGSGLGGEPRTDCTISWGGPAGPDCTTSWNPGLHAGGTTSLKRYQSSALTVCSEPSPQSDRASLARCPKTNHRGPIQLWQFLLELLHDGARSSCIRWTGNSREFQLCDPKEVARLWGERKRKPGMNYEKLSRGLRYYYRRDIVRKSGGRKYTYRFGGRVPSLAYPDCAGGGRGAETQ
Conditions: protein: recombinant; tags: N-terminal GST; dsDNA, one strand shown. A digest of the protocol:
as §1

A further experiment addresses T4, ELF3 (Homo sapiens, UniProt P78545 1-371).
T4 sequence: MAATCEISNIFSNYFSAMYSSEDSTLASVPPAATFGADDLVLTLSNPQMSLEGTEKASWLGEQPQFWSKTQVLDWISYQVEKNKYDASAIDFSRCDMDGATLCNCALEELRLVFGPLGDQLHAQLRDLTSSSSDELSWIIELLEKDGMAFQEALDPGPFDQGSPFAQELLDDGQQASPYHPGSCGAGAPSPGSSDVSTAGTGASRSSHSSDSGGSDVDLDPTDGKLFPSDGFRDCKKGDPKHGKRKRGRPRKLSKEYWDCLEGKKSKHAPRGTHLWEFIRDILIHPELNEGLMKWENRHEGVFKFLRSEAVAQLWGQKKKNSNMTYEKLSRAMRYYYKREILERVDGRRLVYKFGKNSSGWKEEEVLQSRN
Conditions: protein: recombinant; tags: N-terminal GST; dsDNA, one strand shown. The procedure, abridged:
as §1

The target in another experiment is CRX (Homo sapiens, UniProt O43186 1-299). Conditions: protein: recombinant; tags: N-terminal GST; dsDNA, one strand shown. The procedure, abridged:
as §1

Another experiment concerns the target T5, ETV7 (Homo sapiens, UniProt Q9Y603 1-341).
T5 sequence: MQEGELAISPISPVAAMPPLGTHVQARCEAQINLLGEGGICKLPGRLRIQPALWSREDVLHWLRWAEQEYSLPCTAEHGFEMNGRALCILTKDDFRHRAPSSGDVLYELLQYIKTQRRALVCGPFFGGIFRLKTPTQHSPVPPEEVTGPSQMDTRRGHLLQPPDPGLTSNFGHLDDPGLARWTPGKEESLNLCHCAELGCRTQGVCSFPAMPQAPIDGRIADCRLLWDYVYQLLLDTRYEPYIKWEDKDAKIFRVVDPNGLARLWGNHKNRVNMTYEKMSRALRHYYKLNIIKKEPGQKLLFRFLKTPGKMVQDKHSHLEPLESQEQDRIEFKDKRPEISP
The note with it: protein: recombinant; tags: N-terminal GST; dsDNA, one strand shown. The procedure, abridged: as §1

Sequence of CRX (O43186 whole entry): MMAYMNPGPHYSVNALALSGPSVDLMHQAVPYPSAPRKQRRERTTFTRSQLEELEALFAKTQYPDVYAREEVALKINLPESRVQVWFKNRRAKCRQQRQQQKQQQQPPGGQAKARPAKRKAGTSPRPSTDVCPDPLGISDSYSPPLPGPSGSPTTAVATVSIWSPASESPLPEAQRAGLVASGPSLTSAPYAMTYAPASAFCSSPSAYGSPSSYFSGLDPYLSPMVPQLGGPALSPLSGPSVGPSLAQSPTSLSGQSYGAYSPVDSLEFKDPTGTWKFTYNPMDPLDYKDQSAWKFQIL
Sequence of HSF1 (Q00613 whole entry): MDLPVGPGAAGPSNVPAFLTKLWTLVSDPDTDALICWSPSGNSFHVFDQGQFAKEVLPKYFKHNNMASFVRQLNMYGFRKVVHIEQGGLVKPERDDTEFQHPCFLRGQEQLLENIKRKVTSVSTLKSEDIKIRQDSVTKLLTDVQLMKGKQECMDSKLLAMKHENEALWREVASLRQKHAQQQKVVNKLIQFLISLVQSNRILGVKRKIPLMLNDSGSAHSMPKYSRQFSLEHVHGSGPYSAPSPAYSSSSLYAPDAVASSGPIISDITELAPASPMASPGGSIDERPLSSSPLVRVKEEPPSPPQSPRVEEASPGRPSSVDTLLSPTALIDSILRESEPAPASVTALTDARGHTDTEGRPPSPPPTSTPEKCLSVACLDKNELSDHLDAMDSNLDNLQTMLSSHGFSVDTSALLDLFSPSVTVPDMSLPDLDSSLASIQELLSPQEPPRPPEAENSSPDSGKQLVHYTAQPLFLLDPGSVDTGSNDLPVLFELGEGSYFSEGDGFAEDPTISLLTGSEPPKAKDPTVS
Sequence of ELF4 (Q99607 whole entry): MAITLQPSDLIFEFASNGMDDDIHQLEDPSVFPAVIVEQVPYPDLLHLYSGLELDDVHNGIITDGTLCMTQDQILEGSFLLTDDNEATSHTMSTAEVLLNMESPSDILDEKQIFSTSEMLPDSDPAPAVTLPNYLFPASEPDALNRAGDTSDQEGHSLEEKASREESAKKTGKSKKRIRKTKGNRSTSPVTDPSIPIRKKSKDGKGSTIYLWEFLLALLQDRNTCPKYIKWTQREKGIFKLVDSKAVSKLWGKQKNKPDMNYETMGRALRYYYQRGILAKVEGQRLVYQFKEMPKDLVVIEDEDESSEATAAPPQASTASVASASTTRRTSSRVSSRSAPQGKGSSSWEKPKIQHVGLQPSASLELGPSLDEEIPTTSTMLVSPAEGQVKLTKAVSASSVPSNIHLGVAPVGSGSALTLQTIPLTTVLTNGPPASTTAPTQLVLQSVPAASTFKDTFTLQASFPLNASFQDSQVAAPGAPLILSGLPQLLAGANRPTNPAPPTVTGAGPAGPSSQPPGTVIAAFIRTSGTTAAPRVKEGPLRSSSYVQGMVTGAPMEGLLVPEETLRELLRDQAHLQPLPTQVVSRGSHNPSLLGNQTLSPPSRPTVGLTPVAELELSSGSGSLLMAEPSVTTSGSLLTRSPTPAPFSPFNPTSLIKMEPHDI

With CCAGAA, the binding signal was 1 fold enrichment (6-mer frequency, TF over GST control) with ELK3; 3.7 fold enrichment (6-mer frequency, TF over GST control) with HSF1; 1.05 fold enrichment (6-mer frequency, TF over GST control) with ELF4; 1.06 fold enrichment (6-mer frequency, TF over GST control) in the experiment with ELK4; 1.05 fold enrichment (6-mer frequency, TF over GST control) in the experiment with ETV2; 1.07 fold enrichment (6-mer frequency, TF over GST control) in the experiment with ELF3. In addition, the binding signal with CRX is 1.49 fold enrichment (6-mer frequency, TF over GST control); with ETV7, 1.05 fold enrichment (6-mer frequency, TF over GST control).
